Experimental data from PubChem BioAssay (Tox21).
Several values for one entry are separate records, joined by “and”; a condition that tells them apart may be missing. Equal entries are not always repeated. Results filed as inconclusive are left out. A call without a number means that no potency is given here. Where a structure was tested more than once in an assay, its records may differ in their call. Activity calls are given as the source filed them. Unless noted, calls come from the whole dose curve; as a rule, active = well fitted curve in the direction sought with a large enough effect in the repeat runs; inconclusive = weak or mixed curves; inactive = no such curve, though single readings can be large; an effect the other way counts as inactive or inconclusive.

Assays:
[1] = qHTS assay to identify aromatase inhibitors - cell viability counter screen (AID 743084);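 note: cells stimulated with testosterone during compound exposure; nearly all actives have a fitted effect of over 55% in size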; note: potency is the fitted concentration of half-maximal effect
[2] = target: Aryl hydrocarbon receptor (Homo sapiens) (UniProt P35869); assay: qHTS assay to identify small molecule that activate the aryl hydrocarbon receptor (AhR) signaling pathway (AID 743085); note: nearly all actives have a fitted effect of over 15% in size; note: potency is the fitted concentration of half-maximal effect;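 for activation: HG2L7.5c1 human HepG2 liver cells with stably integrated DRE-driven firefly reporter; series mostly up to about 70 µM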
Method in brief: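 A multiplexed format paired cell viability (CellTiter-Fluor fluorescence) with AhR-dependent luciferase output (ONE-Glo luminescence) in the same wells of HepG2 DRE-luc cells after 24 h compound exposure at 37C.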

[3] = qHTS assay to identify small molecule that activate the aryl hydrocarbon receptor (AhR) signaling pathway - cell viability counter screen (AID 743086); note: nearly all actives have a fitted effect of over 45% in size; note: potency is the fitted concentration of half-maximal effect
Method in brief: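 HepG2-AhR-luc (HG2L7.5c1) cells, 4000/well, were preincubated 5 h at 37C, exposed to compound in qHTS format for 24 hr at 37C, then given CellTiter-Fluor for 30 min; viability was read as fluorescence in the reporter wells.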

[4] = qHTS assay for small molecule agonists of the antioxidant response element (ARE) signaling pathway - cell viability counter screen (AID 743203; calls by dose curve; note: nearly all actives have a fitted effect of over 55% in size; note: potency is the fitted concentration of half-maximal effect)
Method in brief: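 Viability counter screen: CellTiter-Glo luminescence, read after 30 min at room temperature, in ARE-bla HepG2 wells. Compound exposure lasted 16 h at 37C/5% CO2, following a 5 h pre-incubation of the cells after plating.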

[5] = qHTS assay for small molecule activators of the heat shock response signaling pathway - cell viability counter screen (AID 743209); note: nearly all actives have a fitted effect of over 50% in size; note: potency is the fitted concentration of half-maximal effect
Method in brief: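 Cytotoxicity counter screen run in the same wells as the heat-shock bla reporter assay: HeLa HSE-bla cells, 5 h compound exposure at 37 C, viability read by CellTiter-Glo luminescence.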

[6] = qHTS assay to identify small molecule antagonists of the peroxisome proliferator-activated receptor gamma (PPARg) signaling pathway - cell viability counter screen (AID 743194); note: nearly all actives have a fitted effect of over 55% in size; note: potency is the fitted concentration of half-maximal effect
Method in brief: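 PPARg-UAS-bla HEK293H cells were plated, rested 5 h at 37 C, then treated with compounds plus rosiglitazone (50 nM final) for 17 h at 37 C; viability was then read by CellTiter-Glo luminescence after 30 min at room temperature.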

[7] = qHTS assay for small molecule agonists of the antioxidant response element (ARE) signaling pathway (AID 743202; active = well fitted activation curve with a large enough effect in the signal ratio in the repeat runs, not every such curve was filed as active; the % refers to the signal ratio; note: potency is the fitted concentration of half-maximal effect)
Method in brief: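 Steps: seed ARE-bla HepG2 cells (2,000/well); incubate 5 h at 37 C; add compounds by pin tool; incubate 16 h at 37 C; add FRET substrate; read fluorescence after 2 h at RT.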

[8] = qHTS assay for small molecule activators of the heat shock response signaling pathway (AID 743210; active = well fitted activation curve with a large enough effect in the signal ratio in the repeat runs, with a control signal flat, not every such curve was filed as active; the % refers to the signal ratio;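 note: HeLa cells with beta-lactamase reporter driven by heat shock elements; series mostly up to about 63 µM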)
Method in brief: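 Activation of heat shock element-controlled beta-lactamase expression is measured in HeLa cells by LiveBLAzer FRET fluorescence, with compound exposure lasting 5 h at 37 C and substrate loading 2.5 h at room temperature.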

Sequence of Aryl hydrocarbon receptor (Homo sapiens) (P35869 whole entry, looked up): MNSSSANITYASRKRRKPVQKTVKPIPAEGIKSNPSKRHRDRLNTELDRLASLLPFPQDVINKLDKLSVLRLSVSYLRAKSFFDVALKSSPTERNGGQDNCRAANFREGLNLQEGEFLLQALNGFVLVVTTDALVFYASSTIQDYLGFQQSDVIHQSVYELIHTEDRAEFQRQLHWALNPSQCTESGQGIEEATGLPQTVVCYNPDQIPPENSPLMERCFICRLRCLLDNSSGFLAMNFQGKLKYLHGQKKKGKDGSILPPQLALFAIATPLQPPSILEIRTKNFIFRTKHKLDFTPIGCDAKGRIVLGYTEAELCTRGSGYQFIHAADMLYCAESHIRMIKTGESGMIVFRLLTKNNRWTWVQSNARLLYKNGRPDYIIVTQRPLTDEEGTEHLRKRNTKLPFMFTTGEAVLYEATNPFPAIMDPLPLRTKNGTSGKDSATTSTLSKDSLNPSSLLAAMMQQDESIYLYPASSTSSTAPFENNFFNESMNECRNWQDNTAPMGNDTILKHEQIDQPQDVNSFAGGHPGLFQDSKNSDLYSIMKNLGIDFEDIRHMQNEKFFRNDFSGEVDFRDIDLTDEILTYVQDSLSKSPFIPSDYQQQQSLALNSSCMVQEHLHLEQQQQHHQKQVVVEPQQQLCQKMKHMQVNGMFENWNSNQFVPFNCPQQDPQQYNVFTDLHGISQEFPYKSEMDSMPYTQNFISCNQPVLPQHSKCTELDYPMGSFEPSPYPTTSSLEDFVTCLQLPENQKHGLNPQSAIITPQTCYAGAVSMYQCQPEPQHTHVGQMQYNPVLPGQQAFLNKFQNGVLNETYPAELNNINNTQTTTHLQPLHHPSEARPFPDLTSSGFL

| SMILES | Potency [1] | Potency [2] | Potency [3] | Potency [4] | Potency [5] | Potency [6] | Potency [7] | Potency [8] |
| --- | --- | --- | --- | --- | --- | --- | --- | --- |
| CCCCCCCCCCCC(=O)NCCCN(C)C | 54.5 µM (active) | inactive | 54.5 µM (active) | 43.3 µM (active) | 49 µM (active) | – | – | – |
| CCCCN(CCCC)c1ccc(C(=O)c2ccccc2C(=O)O)c(O)c1 | inactive | inactive | inactive | – | 62.2 µM (active) | 44.1 µM (active) | – | – |
| COC(=O)C1=C(C)NC(C)=C(C(=O)OCC(C)C)C1c1ccccc1[N+](=O)[O-] (stereo not drawn) | 33.5 µM (active) and 61.1 µM (active) | 9.44 µM (active) | inactive | inactive | inactive | – | 23.7 µM (active) | – |
| CCCCCCCCCCCC[N+](C)(C)CCCCCCCCCCCC | 21.7 µM (active) | inactive | 48.6 µM (active) | 24.3 µM (active) | 43.6 µM (active) | 27.5 µM (active) | – | – |
| Cc1cccc(S(=O)(=O)O)c1C | inactive | inactive | inactive | inactive | – | – | inactive | – |
| OC1(c2ccc(Cl)c(C(F)(F)F)c2)CCN(CCCC(c2ccc(F)cc2)c2ccc(F)cc2)CC1 | 7.5 µM (active) | inactive | 21.1 µM (active) | 5.96 µM (active) | 7.5 µM (active) | 8.41 µM (active) | – | – |
| O=C(NO)C1(NS(=O)(=O)c2ccc(Oc3ccc(F)cc3)cc2)CCOCC1 | inactive | inactive | inactive | inactive | inactive | inactive | – | inactive |
| Cc1[nH]cnc1C[C@H]1CCc2c(C)c3ccccc3n2C1=O | inactive | inactive | inactive | 53.1 µM (active) | inactive | 19 µM (active) | – | – |
| CN(C)C(=O)C1(N2CCCCC2)CCN(CC[C@@]2(c3ccc(Cl)c(Cl)c3)CN(C(=O)c3ccccc3)CCO2)CC1 | 50.9 µM (active) | inactive | 20.3 µM (active) | 20.3 µM (active) | 51.3 µM (active) | 16.2 µM (active) | – | – |
| Oc1ccc2c(c1)-c1ccccc1C2 | inactive | 15.4 µM (active) | inactive | inactive | inactive | – | 4.86 µM (active) | inactive |
| C=CC(=O)OCCn1c(=O)n(CCOC(=O)C=C)c(=O)n(CCOC(=O)C=C)c1=O | 13.7 µM (active) | inactive | 38.6 µM (active) | 54.5 µM (active) | 13.8 µM (active) | 13.8 µM (active) | – | – |
| Clc1ccc2nsnc2c1NC1=NCCN1 | inactive | inactive | inactive | inactive | inactive | inactive | – | – |
| C=CC(=O)OCC(CO)(COCC(COC(=O)C=C)(COC(=O)C=C)COC(=O)C=C)COC(=O)C=C | 1.7 µM (active) | inactive | 6.04 µM (active) | 8.53 µM (active) | 2.72 µM (active) | 3.05 µM (active) | – | – |
| Cn1cc(C(=O)[C@@H]2CCc3nc[nH]c3C2)c2ccccc21 | inactive | inactive | inactive | inactive | inactive | – | inactive | – |
| CC(C)(C)CC(C)(C)c1ccc(OCCOCC[N+](C)(C)Cc2ccccc2)cc1 | 23.7 µM (active) and 24.3 µM (active) | inactive | inactive and 61.1 µM (active) | 21.7 µM (active) and 29.8 µM (active) | 34.6 µM (active) | – | – | – |
| CCc1cc(Cc2cc(CC)c(N)c(CC)c2)cc(CC)c1N | inactive | 2.73 µM (active) | inactive | 54.5 µM (active) | – | – | – | – |
| CC(C)CCCCCCCCCCCCCCC(=O)O | inactive | inactive | inactive | inactive | 24.5 µM (active) | – | inactive | – |
| Cc1onc(-c2c(Cl)cccc2Cl)c1C(=O)N[C@@H]1C(=O)N2[C@@H]1SC(C)(C)[C@@H]2C(=O)O | inactive | inactive | inactive | inactive | – | – | – | – |
| CN(C)c1ccc(C2(c3ccc(N(C)C)cc3)OC(=O)c3cc(N(C)C)ccc32)cc1 | inactive | inactive | inactive | inactive | – | – | – | – |
| O=c1[nH]sc2ccccc12 | 24.3 µM (active) | inactive | 68.6 µM (active) | 30.6 µM (active) | 54.9 µM (active) | – | – | – |
| Clc1ccc2n[nH]nc2c1 | inactive | inactive | inactive | inactive | inactive | – | – | – |
| CCCCCCCCCCCCCC[P+](CCCC)(CCCC)CCCC (tested in a mixture with another compound) | 4.35 µM (active) | inactive | inactive | 19.4 µM (active) | 11 µM (active) | 0.277 µM (active) | – | – |
| CCCCCCCC/C=C/CCCCCCCC1=NCCN1CCO | 48.6 µM (active) | inactive | inactive | 24.3 µM (active) | 19.5 µM (active) | 43.6 µM (active) | – | – |
| CC(C)(C)C(=O)OCOC(=O)[C@@H]1N2C(=O)[C@@H](NC(=O)[C@H](N)c3ccccc3)[C@H]2SC1(C)C | inactive | inactive | inactive | inactive | inactive | inactive | – | – |

| SMILES | Potency [1] | Potency [2] | Potency [3] | Potency [4] | Potency [5] | Potency [6] | Potency [7] | Potency [8] |
| --- | --- | --- | --- | --- | --- | --- | --- | --- |
| CC(C)(C)C(=O)OCOC(=O)C1N2C(=O)CC2S(=O)(=O)C1(C)C (stereo not drawn) | inactive | inactive | inactive | inactive | inactive | inactive | – | – |
| CCN(CC)CCCC(C)Nc1c2ccc(Cl)cc2nc2ccc(OC)cc12 (stereo not drawn) | inactive | 9.44 µM (active) | inactive | 7.5 µM (active) | inactive | – | – | – |
| Clc1ccc2cc3ccccc3cc2c1 | inactive | inactive | inactive | inactive | inactive | – | – | – |
| CCCCN1C(=O)[C@@H]([C@H](O)C2CCCCC2)NC(=O)C12CCN(Cc1ccc(Oc3ccc(C(=O)O)cc3)cc1)CC2 | inactive | inactive | 8.63 µM (active) | – | inactive | inactive | – | inactive |
| CCCCCCCC[P+](CCCCCCCC)(CCCCCCCC)CCCCCCCC | 9.63 µM (active) | inactive | 19.2 µM (active) | 10.8 µM (active) | 5.46 µM (active) | 4.34 µM (active) | – | – |
| CCCCN1CCCC[C@H]1C(=O)Nc1c(C)cccc1C | inactive | inactive | inactive | inactive | inactive | inactive | – | inactive |
| Oc1cc2ccccc2c2ccccc12 | 8.63 µM (active) | 8.63 µM (active) | 24.3 µM (active) | 9.69 µM (active) | 9.77 µM (active) | 3.89 µM (active) | – | – |
| CCCCCCCCOc1ccccc1C(=O)Nc1ccc(C(=O)OCC[N+](C)(CC)CC)cc1 | inactive | inactive | inactive | 29.8 µM (active) | – | – | – | – |
| ON=C1CCCC1 | inactive | inactive | inactive | inactive | inactive | – | inactive | – |
| NNc1nc(-c2ccc(N)cc2)cs1 | 27.3 µM (active) | 12.2 µM (active) | inactive | inactive | inactive | – | – | – |
| CCN(Cc1cccnc1)C(=O)c1cccc(Cl)c1[C@]1(C)C(=O)N(Cc2ccc(OC)cc2OC)c2ccc(Cl)cc21 | 16.1 µM (active) | inactive | 11.4 µM (active) | 5.09 µM (active) | inactive | – | – | – |
| CSc1cnc(C)cn1 | inactive | – | inactive | inactive | inactive | inactive | – | – |
| CCN(CC)CCNC(=O)c1c(C)[nH]c(/C=C2\C(=O)Nc3ccc(F)cc32)c1C | 26.6 µM (active) | – | 11.9 µM (active) | 29.8 µM (active) | – | – | – | – |
| CC(C)(C)c1ccc(C(=O)CCCN2CCC(OC(c3ccccc3)c3ccccc3)CC2)cc1 | inactive | – | inactive | 29.8 µM (active) | 29.8 µM (active) | – | – | – |
| Oc1cccc(-c2c3nc(c(-c4cccc(O)c4)c4ccc([nH]4)c(-c4cccc(O)c4)c4nc(c(-c5cccc(O)c5)c5ccc2[nH]5)CC4)C=C3)c1 | 29.8 µM (active) and 21.1 µM (active) | – | 26.6 µM (active) and 29.8 µM (active) | inactive | inactive | 29.8 µM (active) | – | – |
| Cc1cccc(CN2CCN(C(c3ccccc3)c3ccc(Cl)cc3)CC2)c1 (stereo not drawn) | inactive | – | inactive | inactive | inactive | inactive | – | – |
| NNc1nc(-c2ccc([N+](=O)[O-])cc2)cs1 | 30.6 µM (active) | – | inactive | – | – | 24.5 µM (active) | 9.69 µM (active) | – |
| CC(NN)c1ccccc1 (stereo not drawn) | inactive | – | inactive | inactive | inactive | inactive | inactive | – |
| O=C(O)c1ccc(Cl)c(Cl)c1 | inactive | – | inactive | inactive | inactive | – | – | – |
| O=C(Nc1cccc(Cl)c1)OCC#CCCl | 24.3 µM (active) | – | 27.3 µM (active) | 54.5 µM (active) | 19.5 µM (active) | 24.5 µM (active) | – | – |
| Cc1cc(N)c(S(=O)(=O)O)cc1Cl | inactive | – | inactive | inactive | inactive | inactive | inactive | – |
| Cc1ccc2oc(CN(Cc3ccccc3)C(=O)Nc3c(F)cc(F)cc3F)c(-c3ccc(Cl)cc3)c2c1 | inactive | – | inactive | inactive | – | inactive | – | – |
| CN(C)c1ccc(SC#N)cc1 | inactive | – | inactive | inactive | inactive | – | – | – |
| CC(C)c1ccc2c(c1)CC[C@H]1[C@](C)(CN)CCC[C@]21C | 24.3 µM (active) | – | 54.5 µM (active) | 6.86 µM (active) | – | – | – | – |
